From PubChem BioAssay AID651958 (The Scripps Research Institute Molecular Screening Center, 2012)
The whole screen tested about 370,000 compounds, of which about 2,000 (0.54%) were called active. Cut-off read from the data, not from the text of the source: active = inhibition above about 30%; inactive = the rest. Many of the other results were omitted from the sample, so actives are more common in it than they were.

Tested on: Crimean-Congo hemorrhagic fever virus L polyprotein viral ovarian tumor (vOTU) protease domain
Experiment: CCHFV vOTU protease inhibitors, primary screen, biochemical, Pep-AMC substrate, fluorescence (AID 651958); note: 0% = vehicle wells with enzyme and 100% = no enzyme wells
Details: at 11.5 µM, stronger effect = higher value

Row | Structure (SMILES) | inhibition
1 | O=C(O)Cc1csc(NC(=O)CSc2nnnn2-c2ccc(O)cc2)n1 | -4.88% (inactive)
2 | CCOc1ccc(NC(=O)CCCCCN2C(=O)[C@@H]3Cc4ccccc4CN3C2=O)cc1 | 13.7% (inactive)
3 | CCn1c(SCC(=O)NC2=NCCS2)nnc1C(C)NC(=O)c1ccccc1F (stereo unspecified) | 0.18% (inactive)
4 | CCN1CCN(CC(=O)c2cc(OC)c(OC)c(OC)c2)CC1 | -2.49% (inactive)
5 | CCNC(=S)N1CCN(S(=O)(=O)c2ccc(Cl)s2)CC1 | 11.2% (inactive)
6 | Cc1ccc(-c2nnc(SCC(=O)Nc3ccc(Oc4ccccc4)cc3)n2Cc2ccco2)cc1 | 6.1% (inactive)
7 | Cc1ccc(S(=O)(=O)N2CCOCC2)cc1C(=O)NC(=S)N(Cc1ccccc1)C(C)C | -6.59% (inactive)
8 | CSCCC(NC(=O)COc1ccccc1)C(=O)N(C)CC(=O)Nc1ccc(C)cc1 (stereo unspecified) | 9.4% (inactive)
9 | CC1(c2cccc(Br)c2)NC(=O)N(CC(=O)NCCC2=CCCCC2)C1=O (stereo unspecified) | 6.44% (inactive)
10 | O=C1Nc2ccc([N+](=O)[O-])cc2C1=Nc1cccc(CO)c1 | 58.7% (active)
11 | O=C(O)c1cc(S(=O)(=O)Nc2ccc3cn[nH]c3c2)ccc1Br | 36% (active)
12 | Cc1ccc(S(=O)(=O)/N=C2\C=C(NS(=O)(=O)c3ccc(C)cc3)C(=O)c3ccccc32)cc1 | 77.7% (active)
13 | CN(CC(=O)NCC(c1ccccc1)N1CCCC1)S(=O)(=O)c1ccc(Cl)cc1 (stereo unspecified) | -5.38% (inactive)
14 | CCC(C(=O)NCc1cccnc1)n1nc(C)c2sc3ccccc3c2c1=O (stereo unspecified) | -2% (inactive)
15 | CCC(=O)N(C)C(c1ccccc1Cl)c1nnnn1-c1c(C)cccc1C (stereo unspecified) | -4.14% (inactive)
16 | CC(C)[C@H](NC(=O)N1CCn2c1nc1ccccc12)C(=O)NCCc1ccccc1 | 25.4% (inactive)
17 | CN1CCc2c(sc3c2c(NCc2ccco2)nc2nnnn23)C1 | -25.3% (inactive)
18 | Oc1ccc(/C=N/Nc2ccc(C(F)(F)F)cn2)cc1O | 31.3% (active)
19 | COc1ccc(CCn2c(O)c(C=NCCCn3ccnc3)c(=O)[nH]c2=O)cc1OC | 2.55% (inactive)

Row | Structure (SMILES) | inhibition
20 | CCc1ccc2c(c1)C1(NN=C(c3ccccc3)S1)C(=O)N2 (stereo unspecified) | 1.82% (inactive)
21 | CCCS(=O)(=O)NC(=O)C1(C)CCCN(C(=O)c2cc(C)on2)C1 (stereo unspecified) | -4.97% (inactive)
22 | COC(=O)[C@]12C[C@H](CC(=O)NCc3ccc(C)o3)C(=O)N(CCC3=CCCCC3)C1=C[C@H](C(C)(C)C)O[C@@H]2C | 29.6% (active)
23 | CN(CC1CCCO1)S(=O)(=O)c1ccc(C(=O)Nc2ccc(F)cc2)cc1 (stereo unspecified) | 5.87% (inactive)
24 | COc1ccc(C2c3[nH]c4ccccc4c3C[C@H]3C(=O)N(CC(C)C)CC(=O)N23)c(OC)c1 (stereo partly specified) | -0.95% (inactive)
25 | CC(C)(C)n1nnnc1C(c1ccccc1F)N1CCN(C(=O)c2ccco2)CC1 (stereo unspecified) | 9.18% (inactive)
26 | Cc1ccc(C)c(OCCC(=O)OCC(=O)NC(=O)NCc2ccccc2)c1 | 0.04% (inactive)
27 | CCC1=NN(C(=O)Cc2ccc([N+](=O)[O-])cc2)C(O)(c2ccc(Br)cc2)C1 (stereo unspecified) | -9.95% (inactive)
28 | CC(C)c1ccc(O)c(CN2CCN(c3ccccc3)CC2)c1 | -12.4% (inactive)
29 | Cc1ccc2[nH]c(=O)c(CC=C(Cl)Cl)c(C)c2c1 | 3.16% (inactive)
30 | Oc1ccc(N=Cc2c(O)ccc3ccccc23)cc1 | 63.1% (active)
31 | Cc1cc(C)cc(NC(=S)NC2CC3CCCC(C2)N3Cc2cccs2)c1 (stereo unspecified) | -9.42% (inactive)
32 | CCC1(C)Cc2c(sc3nnn(CC(=O)Nc4ccc(Cl)cc4)c(=O)c23)CO1 (stereo unspecified) | -1.67% (inactive)
33 | Cc1ccc(NC(=O)c2ccc(S(=O)(=O)NCC3CCCO3)cc2)cc1C (stereo unspecified) | -7.16% (inactive)
34 | COc1ccc(/C=C2\N=C3CCCN3C2=O)cc1 | 5.48% (inactive)
35 | Cc1cc(C)c(S(=O)(=O)NN=C2c3ccccc3[C@H]3Cc4csc[n+]4[C@@H]23)c(C)c1 | 82.8% (active)
36 | CCOc1ccccc1NC(=O)c1cc(S(=O)(=O)N2CCC3(CC2)OCCO3)ccc1F | -13.4% (inactive)
37 | CC(C(=O)Nc1ccc(Cl)cc1Cl)N1CC=C(c2ccccc2)CC1 (stereo unspecified) | -3.9% (inactive)
38 | Cc1cc(C(=O)COc2ccccc2[N+](=O)[O-])c(C)n1-c1cccc(S(=O)(=O)N2CCOCC2)c1 | 15.2% (inactive)

Row | Structure (SMILES) | inhibition
39 | O=S(=O)(c1ccc(Sc2nnc3ccccn23)nc1)N1CCOCC1 | -14.3% (inactive)
40 | Cn1c(=NC(=O)c2cnccn2)sc2ccccc21 | 36.4% (active)
41 | CC1CCCN(CC(O)COc2ccc3c(c2)OCO3)C1 (stereo unspecified) | 9.88% (inactive)
42 | CCc1ccc(OC(C)C(=O)Nc2ccc(S(=O)(=O)Nc3cc(C)on3)cc2)cc1 (stereo unspecified) | 7.95% (inactive)
43 | CCOC(=O)c1ccc(NC(=O)C2CC(=O)Nc3nc4ccccc4n32)cc1 (stereo unspecified) | 19.2% (inactive)
44 | O=C(Nc1cccc2c1CCCC2)C1CCN(C(=O)NC2CCCCC2)CC1 | -8.92% (inactive)
45 | Cc1cccc(N)c1SC1CCCCC1O (stereo unspecified) | -10% (inactive)
46 | Cc1cc(NS(=O)(=O)c2ccccc2)no1 | -7.1% (inactive)
47 | Cc1cc(N2CCNC[C@@H]2C)ccc1N1CC[C@H](O)C1 | -1.97% (inactive)
48 | CSc1ccccc1NC(=O)c1cc(C2CC2)on1 | 11.1% (inactive)
49 | CCCCNS(=O)(=O)c1ccc2nc(SCC(=O)Nc3cc(C)cc(C)c3)[nH]c2c1 | 4.67% (inactive)
50 | O=C1Nc2cc(C(=O)N3CCN(c4ccc(F)cc4)CC3)ccc2NC1CSCc1cccc(F)c1 (stereo unspecified) | 32.1% (active)
51 | COc1cc(CN(C)Cc2nc3cc(C(F)(F)F)ccc3c(=O)[nH]2)ccc1OC(F)F | 14.7% (inactive)
52 | O=[N+]([O-])c1cc(S(=O)(=O)Nc2cccc(Cl)c2)ccc1N=Nc1c(O)[nH]c2ccccc12 | -13% (inactive)
53 | CCOc1ccc(-c2cn(S(=O)(=O)c3cccc4nsnc34)nc2N)cc1 | 7.56% (inactive)
54 | CCN(CC)CCCC(C)n1c2nc(=O)[nH]c(=O)c-2nc2cc(Cl)ccc21 (stereo unspecified) | 95.2% (active)
55 | Cc1cccc(CN2CCC(n3nccc3NC(=O)c3ccccc3C)CC2)n1 | -2.72% (inactive)
56 | CCN(CC)C(=O)[C@@H]1C=C2c3cccc4[nH]c(Br)c(c34)C[C@H]2N(C)C1 | 33.8% (active)
